Screening data (PubChem)
esBAF inh = inhibitors of esBAF chromatin remodeling in mouse ES cells; Bmi1-luciferase knock-in reporter, 24 h; 100% = twice the neutral-well signal; AID 602393; actives 2% (n = 350,000); reporter increase, % at 12.5 µM; in the data active = activation above about 40%; inconclusive = no clear call, values can overlap the other calls;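 note: a rise in the Bmi1 reporter signal indicates esBAF inhibition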
HSF1 inhib = HSF1 inhibition; NIH3T3-HGL HSE-luciferase, MG132-induced, luminescence 8 h; hits give low values; activity change, negative = inhibition, % at 7.5 µM (by protocol); actives 0.77% (n = 300,000); AID 2098;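 active = more than half of replicate wells show activity change below -50%, luminescence cut by over half; inconclusive = some wells, but at most half, below -50%; inactive = no replicate well below -50%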;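 note: luciferase reports HSF-1 transcriptional activity via heat shock element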
Vif imaging = HIV Vif inhibition | HEK293T cells, Vif self-association by quenched fluorescence, imaging, 24 h | inhibition, % at 7.49 µM | actives 0.35% (n = 340,000); in the data active = inhibition above about 50%, passing the limit was not always enough; inconclusive = no clear call, values can overlap the other calls; inactive = below about 31%
HSF-1 act = increases HSF-1 driven luciferase reporter signal | NIH3T3-HGL HSF-1 luciferase reporter, MG132, 8 h; 100% = twice DMSO control signal | activation, % at 9 µM | actives 1.7% (n = 300,000) | AID 504408;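 active = mean replicate activation of at least 50% with a set share of replicates each reaching 50%; inconclusive = only one of those two conditions met; inactive = mean below 50% and too few replicates reaching it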
Of the large screens only hits and unclear results are named; the others gave an inactive call. The list is not random: actives were taken first. Their share in the collection is about 3.4%.

CNC[C@H]1Oc2ccc(NS(C)(=O)=O)cc2CC(=O)N([C@@H](C)CO)C[C@H]1C	none (no result: HSF1 inhib, Vif imaging, HSF-1 act)
C[C@@H]1CN([C@@H](C)CO)C(=O)c2cc(NC(=O)Nc3ccc(C(F)(F)F)cc3)ccc2O[C@@H]1CN(C)C(=O)Nc1cccc2ccccc12	none (no result: HSF1 inhib, Vif imaging, HSF-1 act)
O=C1C2CCCCC2C(=O)N1Cc1ccccc1 (stereo unspecified)	HSF-1 act 68
CC(C)(C)C1CCC(=O)N(CCSc2ccccc2)CC1 (stereo unspecified)	esBAF inh 62 (no result: Vif imaging)
COc1cc(CC(=O)O)c(C(C)=O)cc1OC	esBAF inh 48
C[C@H]1CCCCO[C@H](CN(C)S(C)(=O)=O)[C@@H](C)CN([C@@H](C)CO)C(=O)c2cc(NC(=O)c3ccccc3)ccc2O1	none (no result: HSF1 inhib, Vif imaging, HSF-1 act)
Cc1nc2sc(-c3ccccc3)cc2c(=O)n1-n1cccc1	esBAF inh 48
C[C@@H]1CN([C@H](C)CO)S(=O)(=O)c2ccc(-c3ccc(C(=O)N(C)C)cc3)cc2O[C@@H]1CN(C)Cc1ccccc1C(=O)O	none (no result: HSF1 inhib, Vif imaging, HSF-1 act)
C=CCn1c(N)c(C(=O)Nc2ccccc2OC)sc1=S	none
COc1ccc(C(=O)O/N=C(\N)c2ccc(Br)cc2)cc1	esBAF inh 59
Cc1cccc(C)c1NC(=O)c1c[nH]c2ccccc12	esBAF inh 49.1
CC(=O)Nc1ccc(N/C=C/C(=O)c2ccc(Cl)cc2)cc1	esBAF inh 59
Cc1ccccc1-c1cnn(-c2cccc([N+](=O)[O-])c2)c1N	none
Cc1nnc(NC(=O)c2nc(S(=O)(=O)Cc3ccccc3C)ncc2Cl)s1	HSF1 inhib -77.5
O=C1c2ccccc2C(=O)N1CSc1nnc(Nc2ccccc2)s1	none (no result: esBAF inh)
COC(=O)c1ccc(NCc2cc(O)ccc2O)cc1O	Vif imaging 85 (no result: HSF1 inhib, HSF-1 act)
O=C(Nc1ccccc1)OCCc1ccccc1	none (no result: esBAF inh, HSF1 inhib, HSF-1 act)
CCOc1ccccc1Nc1nc(-c2sc(NC(=O)c3cccc(Cl)c3)nc2C)cs1	esBAF inh 64 (no result: Vif imaging)
COC(=O)c1ccc(NC(=S)Nc2ccc(O)cc2)cc1	none (no result: esBAF inh)
COc1ccc(-c2cc(C(=O)N3CCCC3)no2)cc1OC	esBAF inh 67
O=C(Cc1csc(NC(=O)Nc2ccc(Cl)cc2)n1)NCc1cccnc1	esBAF inh 44.6
COC(=O)C[C@H]1CC[C@H]2[C@H](COc3ccc(NC(=O)Nc4cccc(C)c4)cc3C(=O)N2C)O1	none (no result: HSF1 inhib, Vif imaging, HSF-1 act)
CC(=O)N(C)C[C@@H]1Oc2ncc(-c3ccccc3F)cc2C(=O)N([C@@H](C)CO)C[C@@H]1C	none (no result: HSF1 inhib, Vif imaging, HSF-1 act)
O=C(COc1ccccc1[N+](=O)[O-])Nc1ccc2c(c1)OCO2	esBAF inh 57.9
CCCNC(=O)Nc1ccc2c(c1)C(=O)N(C)C[C@@H](OC)[C@@H](C)CN(C(=O)C1CC1)[C@H](C)CO2	none (no result: HSF1 inhib, Vif imaging, HSF-1 act)
CSCC[C@H](NC(=O)C1CCN(S(=O)(=O)c2ccccc2)CC1)C(=O)NC1CC1	HSF1 inhib -71
COc1ccccc1NC(=S)N/N=C/c1ccc(O)cc1	HSF-1 act 81 (no result: esBAF inh)
O=C(c1cc(COc2ccc(F)cc2Cl)on1)N1C[C@H]2CC[C@H]1C2	esBAF inh 43
O=C(C[C@@H]1C[C@@H]2c3cc(NC(=O)Nc4ccccc4)ccc3O[C@@H]2[C@@H](CO)O1)NCc1cccnc1	none (no result: HSF1 inhib, Vif imaging, HSF-1 act)
O=C(O)c1ccc(NC2CC(=O)N(Cc3ccccc3)C2=O)cc1 (stereo unspecified)	none
CC(=O)N(C)C[C@H]1Oc2ncc(C#C[C@@H](C)O)cc2C(=O)N([C@@H](C)CO)C[C@H]1C	none (no result: HSF1 inhib, Vif imaging, HSF-1 act)
CCSc1nnc(NC(=O)C(C)(C)C)s1	esBAF inh 51.3
CCN(CC)C(=O)C1CCCN(c2ccc([N+](=O)[O-])cc2/C=N/NC(=O)c2ccc([N+](=O)[O-])cc2)C1 (stereo unspecified)	HSF1 inhib -78
CC1C/C(=C/c2ccccn2)C(=O)/C(=C/c2ccccn2)C1 (stereo unspecified)	HSF-1 act 89 (no result: esBAF inh)
O=C(NCc1ccccc1)c1c[nH]c2cc3c(cc2c1=O)OCCO3	esBAF inh 51
COc1ccc(N/C=C2/Sc3ccccc3NC2=O)cc1	esBAF inh 53.4
COc1cc(C)ccc1OCCCOc1ccccc1Cl	esBAF inh 71
CO[C@@H]1CN(C)C(=O)c2ccc(NS(=O)(=O)c3ccc(Cl)cc3)cc2OC[C@@H](C)NC[C@@H]1C	none (no result: HSF1 inhib, Vif imaging, HSF-1 act)
CN(C)c1ccc(C#Cc2ccc3cc(CCCO)oc(=O)c3c2)cc1	esBAF inh 57 (no result: HSF1 inhib, HSF-1 act)
C[n+]1c(/C=C/c2ccc(O)cc2)ccc2ccccc21	esBAF inh 62
O=C(O)C(Cc1ccccc1)N1C(=O)C2CCCCC2C1=O (stereo unspecified)	none (no result: esBAF inh)
Cc1sc(NC(=S)NC(=O)c2cccs2)nc1-c1ccc(C(C)C)cc1	none (no result: Vif imaging)
O=S(=O)(N[C@H]1CC[C@H](CCn2cc(-c3cccc(F)c3)nn2)O[C@H]1CO)c1ccc(Cl)cc1	none (no result: HSF1 inhib, Vif imaging, HSF-1 act)
COC(CNC(=O)CNC(=S)N(Cc1ccccc1)Cc1cccs1)OC	none
Cc1noc(C)c1S(=O)(=O)Nc1ccc2c(c1)C(=O)N([C@@H](C)CO)C[C@@H](C)[C@@H](CN(C)S(=O)(=O)c1cccs1)OCCCC[C@H](C)O2	none (no result: HSF1 inhib, Vif imaging, HSF-1 act)
